Source: PubChem BioAssay AID624267 (The Scripps Research Institute Molecular Screening Center, 2012)
Where “and” joins values, the source holds several entries; their conditions need not be identical. Identical values can stand only once. About 1,400 (0.39%) of roughly 360,000 compounds were called active. Rule as the data show it: active = inhibition above about 21%; inactive = the rest. The entries come from a sample that favours actives as a whole.

target: Receptor-interacting serine/threonine-protein kinase 2 (Homo sapiens) (UniProt O43353); experiment: NOD2-RIPK2 binding disruptors in cells, primary screen, fluorescence, CHO cells, BLA complementation (AID 624267); settings: CHO BLA complementation NOD2-RIPK2, CCF4 ratio; at 4.98 µM; stronger effect = higher value;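 also: 0% = vehicle only and 100% = reference blocker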
Sequence (O43353 whole entry, looked up): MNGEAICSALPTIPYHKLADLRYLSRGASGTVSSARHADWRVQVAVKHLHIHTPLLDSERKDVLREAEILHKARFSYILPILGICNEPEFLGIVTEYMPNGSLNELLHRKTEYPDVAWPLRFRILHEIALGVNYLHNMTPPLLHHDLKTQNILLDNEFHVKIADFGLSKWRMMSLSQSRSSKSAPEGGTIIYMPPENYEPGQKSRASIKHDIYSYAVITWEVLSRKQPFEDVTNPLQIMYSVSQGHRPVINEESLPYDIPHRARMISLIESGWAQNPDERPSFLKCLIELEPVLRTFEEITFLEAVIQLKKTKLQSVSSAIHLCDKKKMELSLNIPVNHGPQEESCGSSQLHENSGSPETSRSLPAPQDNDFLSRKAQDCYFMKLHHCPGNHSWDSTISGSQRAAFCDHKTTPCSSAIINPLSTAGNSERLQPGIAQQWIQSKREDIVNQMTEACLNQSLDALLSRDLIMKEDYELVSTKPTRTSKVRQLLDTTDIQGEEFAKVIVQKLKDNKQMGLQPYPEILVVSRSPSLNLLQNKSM

SMILES	inhibition
c1csc(-c2nnc(COc3ncnc4sccc34)o2)c1	2.97% (inactive)
CCOc1ccccc1C1CC(c2ccccc2)Nc2nc(N)nn21 (stereo not given)	-8.78% (inactive)
CC(C)(C)c1nnc(NC(=O)C2c3ccccc3Oc3ccccc32)s1	13.8% (inactive)
Cc1cc(C)nc(NC(=O)Nc2ccccc2C(F)(F)F)n1	7.62% (inactive)
Cc1cc(NS(=O)(=O)c2ccc(NC(=S)NC(=O)c3ccc(F)cc3Cl)cc2)no1	-13% (inactive)
O=C(CN1C(=O)NC2(CCOc3ccccc32)C1=O)Nc1cccc([N+](=O)[O-])c1 (stereo not given)	5.36% (inactive)
NC(Cc1ccccc1)c1csc(Nc2cc(Oc3ccccc3)ncn2)n1 (stereo not given)	-5.36% (inactive)
CC(NC(=O)c1ccc(S(=O)(=O)Nc2ccccc2)cc1)c1ccc(S(N)(=O)=O)cc1 (stereo not given)	3.07% (inactive)
Cc1cccc(NC(=O)c2nc(S(=O)(=O)Cc3ccccc3)ncc2Cl)c1	90.3% (active)
O=C(COC(=O)c1ccccc1NC(=O)c1ccco1)Nc1ccc2c(c1)OC(F)(F)O2	-2.03% (inactive)
COC(=O)N1CN(C(=O)OC)CN(C(=O)OC)C1	-12.2% (inactive)
O=C(CCNc1n[nH]c(=O)[nH]c1=O)N/N=C\c1ccc(Br)cc1	-5.19% (inactive)
Cc1ccc(S(=O)(=O)N2CCN(C(=O)c3cc(S(=O)(=O)N4CCOCC4)ccc3F)CC2)cc1	-18.2% (inactive)
Nc1c(-c2cccc(Cl)c2)cnn1-c1cccc([N+](=O)[O-])c1	-0.26% (inactive)
COc1ccc(C(C(=O)NCc2ccccc2)n2c(=O)c(-c3ccccc3)nc3ccccc32)cc1 (stereo not given)	-6.05% (inactive)
Cc1csc(NC(=O)C2CCCN2C(=O)OCC(C)C)n1 (stereo not given)	-2.47% (inactive)
COc1ccccc1C(=O)NCCC(=O)NC1=NCCS1	-0.45% (inactive)
O=C(O)COc1ccc(/C=N/O)cc1Br	11.6% (inactive)
Cc1cccc(COc2ccccc2/C=N/Nc2ccc([N+](=O)[O-])cc2)c1	31.1% (active)
CC(C)N1C(=O)c2ccccc2NC(=O)C1C(=O)NCc1cccs1 (stereo not given)	-11.7% (inactive)
CC(C)c1cc(C(=O)N/N=C/c2ccoc2)c(O)c(C(C)C)c1	-15.4% (inactive)
C[C@H]1CN([C@@H](C)CO)C(=O)Cc2cc(NC(=O)Cc3ccccc3)ccc2O[C@H]1CN(C)S(=O)(=O)c1cccs1	-4.34% (inactive)
COCCCNC(=O)Cn1c(=O)n(Cc2ccccc2Cl)c(=O)c2cc(OC)c(OC)cc21	-13.8% (inactive)
COc1ccc(C)cc1NC(=S)Nc1ccccc1SC	-5.8% (inactive)

SMILES	inhibition
CCCc1cc(=O)oc2c(C)c(OCC(=O)Nc3ccccn3)ccc12	-2.73% (inactive)
Cc1ccc(S(=O)(=O)NC(=O)N2CCCN(Cc3ccc(F)cc3)CC2)cc1	8.13% (inactive)
COc1ccc(C2=CC(c3cccc(OC)c3)n3nnnc3N2)cc1 (stereo not given)	26.8% (active)
O=C(NNC(=O)C1CCC1)c1ccccc1	-5.53% (inactive)
COc1ccc(C(C)=O)cc1CN1C(=O)NC2(CCCCC2C)C1=O (stereo not given)	-6.26% (inactive)
C=CCn1c(-c2ccccc2OCC)n[nH]c1=S	0.62% (inactive)
O[C@H]1C[C@H](c2ccc(Cl)cc2)N(Cc2cccs2)C[C@@H]1n1cc(C2CC2)nn1	21.6% (active)
CN1CCN(CCCNC(=O)c2ccc(/C=C3\Oc4ccccc4N(Cc4ccc(Cl)cc4)C3=O)cc2)CC1	33.1% (active)
Cc1ccc(NC(=O)CCCNC(=O)c2ccc(Cl)cc2)cc1S(=O)(=O)N1CCOCC1	-6.45% (inactive)
COc1ccc(NC(=O)C(c2ccncc2)n2c(=O)c(-c3cc4ccccc4[nH]3)nc3ccccc32)cc1 (stereo not given)	37.2% (active)
Cc1c(-c2ccccc2)cn2c1-c1ccc(C)n1CC2	-12.5% (inactive)
COC(=O)C1=C(C(=O)c2ccc(C)cc2)C(c2ccccc2)n2nnnc2N1 (stereo not given)	2.81% (inactive)
O=C(NN=Cc1ccc(N2CCOCC2)cc1)c1cc2ccccc2cc1O	30.5% (active)
COc1cc2nnn(-c3ccncc3)c2cc1OC	-0.06% (inactive)
O=C(NC1=CC(=O)c2ccccc2C1=O)c1ccccc1	60.6% (active)
Cc1ccnc(NC(=O)CCC(=O)N(CC(=O)NCCc2ccccc2)Cc2cccs2)c1	0.75% (inactive)
CN1CCN(/N=C2/C(=O)Nc3ccc([N+](=O)[O-])cc32)CC1	1.73% (inactive)
O=[N+]([O-])c1ccc(Oc2ccc(F)cc2Br)c2ccncc12	-1.06% (inactive)
Cc1ccc(C(=O)CN2C(=O)NC3(CCOc4ccccc43)C2=O)s1 (stereo not given)	-4.27% (inactive)
CCOC(=O)C1(Cc2cccc(OC)c2)CCN(Cc2csc(C(C)=O)c2)CC1	-2.05% (inactive)
COCCNC(=O)C(c1ccc(C)o1)N(Cc1cccs1)C(=O)c1snc(C(N)=O)c1N (stereo not given)	-22% (inactive)
O[C@H]1CN(Cc2cccs2)[C@@H](c2ccc(Cl)cc2)C[C@@H]1n1cc(C2CC2)nn1	5.68% (inactive)
CC[C@H]1CN2CCc3cc(OC)c(OC)cc3[C@@H]2C[C@@H]1C[C@H]1NCCc2cc(OC)c(OC)cc21	23.9% (active)
CCCn1nc(Oc2nc(NC(C)C)nc(N(C)C)n2)ccc1=O	-6.09% (inactive)

SMILES	inhibition
COc1ccc2ccccc2c1CNCc1ccccn1	-4.61% (inactive)
O=C(CCN1CCc2ccccc2C(O)(c2ccccc2)C1)c1ccc2c(c1)OCCO2 (stereo not given)	26.2% (active)
O=[N+]([O-])c1ccc(C(S(=O)(=O)Cc2ccccc2)S(=O)(=O)Cc2ccccc2)cc1	-0.41% (inactive)
CC(C)(C)c1ccc(CCC2OCC(CN3CCOCC3)O2)cc1 (stereo not given)	-4.96% (inactive)
CC(=O)N1c2ccccc2N(Cc2ccc([N+](=O)[O-])cc2)C(=O)C1(C)C	-3.82% (inactive)
CCn1cc(C(=O)NCC2COc3ccccc3O2)c2cc(OC)c(OC)cc2c1=O (stereo not given)	-5.84% (inactive)
CCCOC(=O)c1ccc(N2C(=O)c3ccccc3C2=O)cc1	1.19% (inactive)
O=C1/C(=C\c2ccc([N+](=O)[O-])cc2)CS(=O)(=O)C/C1=C/c1ccc([N+](=O)[O-])cc1	44.6% (active)
Cc1cccc(N2O[C@H]3C=CC2CCCC3)n1	9.84% (inactive)
CC(C)(C)C(=O)/C(C#N)=C/c1ccc(O)cc1	-19.2% (inactive)
CC(C)CNC(=S)NNC(=O)c1nn(C)cc1Cl	-4.5% (inactive)
O=C(Nc1ccc(OCCO)cc1)c1csc([C@H]2C[C@H](O)[C@@H](CO)O2)n1	-10.7% (inactive)
COc1ccc(NC(=O)COC(=O)c2n[nH]c3ccccc23)c(OC)c1	2.43% (inactive)
O=C(CCc1ccccc1)NCCc1cccs1	-5.14% (inactive)
O=C1NC(=O)C2C1C(c1ccc([N+](=O)[O-])cc1)=NN2Cc1ccccc1 (stereo not given)	43.2% (active)
O=C(Cc1cccs1)Nc1ccc([N+](=O)[O-])cc1	3.09% (inactive)
Cc1ccc(NC(=O)Cn2sc3ccccc3c2=O)cc1	22.1% (active)
CC(C=Cc1ccccc1)=NNS(=O)(=O)c1ccc([N+](=O)[O-])cc1	3.79% (inactive)
C[C@H]1CN([C@@H](C)CO)C(=O)c2cc(Br)cnc2O[C@H]1CN(C)S(=O)(=O)c1cccs1	-2.32% (inactive)
CS(=O)(=O)N(CC(=O)N1CCCC1)Cc1ccccc1	3.45% (inactive)
COc1cc2c(cc1OC)C1C(=O)c3cc(OS(C)(=O)=O)c(OC)cc3C1N(C)C2=O (stereo not given)	3.51% (inactive)
COc1ccccc1N1N=C(c2cccs2)CC1c1ccccc1 (stereo not given)	49.9% (active)
O=C(CN1CCc2cc3c(cc2C1)OCCCO3)Nc1ccccc1	-9.22% (inactive)
COc1ccc(-c2nc3cc(C)ccn3c2NC2CCCCC2)cc1SC1CCCCC1	-6.71% (inactive) and 17.4% (inactive)

SMILES	inhibition
Cc1cccc(-n2ncc(Cl)c(Cl)c2=O)c1	32.6% (active)
CC(C)(C)OC(=O)N1CCC(NC(=O)c2[nH]cnc2C(=O)N[C@@H](Cc2ccccc2)C(=O)OCc2ccccc2)CC1	30.1% (active)
COc1cccc(C(=O)NNC(=O)/C=C/c2ccccc2)c1	-14.4% (inactive)
CCN(CC)S(=O)(=O)c1ccc2[nH]c(=O)cc(C(=O)N(C)C3CCS(=O)(=O)C3)c2c1 (stereo not given)	-6.75% (inactive)
CCOC(=O)c1c(NC(=O)C2CCN(S(=O)(=O)c3ccc(Cl)cc3)CC2)sc2c1CCCC2	4.57% (inactive)
O=S(=O)(c1ccc(OCC(O)CN2CCN(c3ccccc3Cl)CC2)cc1)N1CCOCC1 (stereo not given)	-2.63% (inactive)
COc1ccc(-c2nc3cnccn3c2NC2CCCCC2)cc1-c1cccc(Cl)c1	27.1% (active) and 52.4% (active)
CC(C)CC(CO)N1CCN(C(=O)c2ccc(Cl)cc2Cl)CCC1=O (stereo not given)	-4.88% (inactive)
CC(OC(=O)CNS(=O)(=O)/C=C/c1ccccc1)C(=O)Nc1ccc(S(=O)(=O)N2CCCC2)cc1 (stereo not given)	-14.5% (inactive)
COc1cc(NS(=O)(=O)c2ccc3ccccc3c2)c2ncccc2c1	29.3% (active)
Cc1ccc2[nH]c(C)c(CCNC(=O)NC3CCCCC3)c2c1	10.4% (inactive)
O=C(CS(=O)(=O)Cc1ccccc1)Nc1cccnc1	-7.99% (inactive)
FC(F)Oc1ccccc1C1CC(c2ccc(Br)s2)Nc2ncnn21 (stereo not given)	-2.05% (inactive)
FC(F)(F)C1CCCN(c2nsc3ccccc23)C1 (stereo not given)	31% (active)
Cc1cc(C)c(C)c(S(=O)(=O)Nc2ccc(O)cc2)c1C	-7.06% (inactive)
COc1ccc(CNC(=O)CN2CCC(n3nnc4cc(F)ccc43)CC2)cc1	-4.66% (inactive)
COc1ccccc1CSc1ncc(-c2ccc([N+](=O)[O-])cc2)[nH]1	29.2% (active)
CC(C)N(Cc1nnc(-c2ccccc2Br)o1)C(=O)c1cc(Cl)nc2ccccc12	-10.3% (inactive)
O=[N+]([O-])/C=C/c1ccc2c(ccn2Cc2ccccc2)c1	87.9% (active)
Cc1nnc(NC2=NCCCCC2)o1	-2.4% (inactive)
CCOc1ccc2c(=O)c(-c3ccc4c(c3)OCCCO4)c(C)oc2c1	-5.36% (inactive)
CCC(CC)COC(=O)C1=C(C)NC(=O)NC1c1ccc([N+](=O)[O-])cc1 (stereo not given)	7.52% (inactive)
Cc1cccc(NC(=O)Cn2c(=O)n(Cc3ccccc3)c(=O)c3c(C)c(C)sc32)c1	-1.85% (inactive)
